# Assay results: PubChem BioAssay (NCATS)
# Records with an inconclusive call do not appear. A call without a number means that no potency is given here. The source made the active and inactive calls. Unless noted, calls follow the shape of the dose curve; as a rule, active = well fitted inhibition curve with a large enough effect; inconclusive = small, poorly fitted or top-dose-only effect; inactive = flat fitted curve, though single readings scatter.
# Tests used:
# [1] = qHTS drug screen for cell cycle checkpoint inhibitors in PARPi-resistant BRCA-mutant ovarian cancer cell lines. (AID 1963452; calls by dose curve); settings: PEO1/OlaR viability, CellTiter-Glo luminescence, 96 h; for Z-AUC: stronger effect = lower value
# Summary of the method: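 PEO1, PEO4 and PEO1/OlaR ovarian cancer cells, 600 per well, exposed 96 h at 37C to a dilution series. Viability read by CellTiter-Glo luminescence, normalized to DMSO and empty wells; activity summarized as Z-AUC.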
# [2] = qHTS for identification of novel therapeutic agents for treatment of microphthalmiaassociated transcription factor (MiT) renal cell carcinoma (RCC) (AID 1963991; calls by dose curve); settings: CellTiter-Glo, 48 h; for z-score: stronger effect = lower value; for Potency: active = Z-AUC below -0.8 in all three lines
# Summary of the method: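 Three TFE3-fusion RCC cell lines (UOK109, UOK124, UOK145), 500 cells/well, were exposed to the 1912-compound MIPE 4.0 library for 48 hours at 37 C. Viability was read by CellTiter-Glo luminescence, normalised to DMSO (100%) and empty wells (0%), with 11-concentration curve fits.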
# [3] = qHTS profiling for inhibitors of Plasmodium falciparum proliferation (AID 504749); also: nearly all actives have a fitted effect of over 60% in size; settings: P. falciparum in erythrocytes, SYBR Green DNA, 72 h
# Summary of the method: (§1)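 Three-day growth assay of blood-stage parasites in erythrocytes (0.3% parasitemia, 2.5% hematocrit) at 37 C, 5% CO2, quantified by SYBR Green DNA staining after overnight detergent lysis.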
# 3D7 = test: as above; settings: P. falciparum in erythrocytes, SYBR Green DNA, 72 h; series mostly up to 28.7 µM
# Summary of the method: as §1
# 7G8 = test: as above; settings: P. falciparum in erythrocytes, SYBR Green DNA, 72 h; series mostly up to 28.7 µM
# Summary of the method: as §1
# AA1029 = test: as above; settings: P. falciparum in erythrocytes, SYBR Green DNA, 72 h; series mostly up to 28.7 µM
# Summary of the method: as §1
# AS120 = test: as above; settings: P. falciparum in erythrocytes, SYBR Green DNA, 72 h; series mostly up to 28.7 µM
# Summary of the method: as §1
# ATS189 = test: as above; settings: P. falciparum in erythrocytes, SYBR Green DNA, 72 h; series mostly up to 28.7 µM
# Summary of the method: as §1
# ATS95 = test: as above; settings: P. falciparum in erythrocytes, SYBR Green DNA, 72 h; series mostly up to 28.7 µM
# Summary of the method: as §1
# C2A = test: as above; settings: P. falciparum in erythrocytes, SYBR Green DNA, 72 h; series mostly up to 28.7 µM
# Summary of the method: as §1
# CP185 = test: as above; settings: P. falciparum in erythrocytes, SYBR Green DNA, 72 h; series mostly up to 28.7 µM
# Summary of the method: as §1
# CP191 = test: as above; settings: P. falciparum in erythrocytes, SYBR Green DNA, 72 h; series mostly up to 28.7 µM
# Summary of the method: as §1
# CP192 = test: as above; settings: P. falciparum in erythrocytes, SYBR Green DNA, 72 h; series mostly up to 28.7 µM
# Summary of the method: as §1
# CP194 = test: as above; settings: P. falciparum in erythrocytes, SYBR Green DNA, 72 h; series mostly up to 28.7 µM
# Summary of the method: as §1
# CP201 = test: as above; settings: P. falciparum in erythrocytes, SYBR Green DNA, 72 h; series mostly up to 28.7 µM
# Summary of the method: as §1
# CP203 = test: as above; settings: P. falciparum in erythrocytes, SYBR Green DNA, 72 h; series mostly up to 28.7 µM
# Summary of the method: as §1
# CP211 = test: as above; settings: P. falciparum in erythrocytes, SYBR Green DNA, 72 h; series mostly up to 28.7 µM
# Summary of the method: as §1
# CP215 = test: as above; settings: P. falciparum in erythrocytes, SYBR Green DNA, 72 h; series mostly up to 28.7 µM
# Summary of the method: as §1
# CP217 = test: as above; settings: P. falciparum in erythrocytes, SYBR Green DNA, 72 h; series mostly up to 28.7 µM
# Summary of the method: as §1
# [4] = measured here: PEO1 parental Z-AUC
# [5] = TFE3-RCC UOK109 viability, measured here: UOK109 Z-AUC
# [6] = TFE3-RCC viability, measured here: UOK124 Z-AUC
# [7] = TFE3-RCC viability, measured here: UOK145 Z-AUC
# [8] = at 28.7 µM (top of the series), parasite line A
# [9] = at 28.7 µM (top of the series), parasite line B
# Potency is read from the fitted curve at half-maximal effect.
smiles,measurement,setting,value
CC[C@H](NC(C)C)[C@H](O)c1ccc(O)c2[nH]c(=O)ccc12,Z-AUC,[1],-0.979 (inactive)
same,Z-AUC,[1]; [4],0.0863
same,Z-AUC,[1]; measured here: PEO4 Z-AUC,0.0233
same,z-score,[2]; [5],0.709
same,z-score,[2]; [6],0.735
same,z-score,[2]; [7],1.42
same,"activity, negative = inhibition",[3]; [8],3.5% (inactive)
same,"activity, negative = inhibition",[3]; [9],5.44% (inactive)
same,Potency,3D7,inactive
same,Potency,7G8,inactive
same,Potency,AA1029,inactive
same,Potency,AS120,inactive
same,Potency,ATS189,inactive
same,Potency,ATS95,inactive
same,Potency,C2A,inactive
same,Potency,CP185,inactive
same,Potency,CP191,inactive
same,Potency,CP192,inactive
same,Potency,CP194,inactive
same,Potency,CP201,inactive
same,Potency,CP203,inactive
same,Potency,CP211,inactive
same,Potency,CP215,inactive
same,Potency,CP217,inactive
CC(C)C[C@H](NC(=O)[C@H](CCc1ccccc1)NC(=O)CN1CCOCC1)C(=O)N[C@@H](Cc1ccccc1)C(=O)N[C@@H](CC(C)C)C(=O)[C@@]1(C)CO1,Potency,[1],9.8 nM (active)
same,Z-AUC,[1]; [4],-3.02
same,Z-AUC,[1]; measured here: PEO4 Z-AUC,-2.77
same,Potency,[2]; TFE3-RCC UOK109 viability,1480 nM (active)
same,z-score,[2]; [5],-1.85
same,z-score,[2]; [6],-2.71
same,z-score,[2]; [7],-3.3
C#CCN[C@@H]1CCc2ccccc21,Z-AUC,[1],-0.484 (inactive)
same,Z-AUC,[1]; [4],-0.355
same,Z-AUC,[1]; measured here: PEO4 Z-AUC,-0.739
same,z-score,[2]; [5],0.682
same,z-score,[2]; [6],0.222
same,z-score,[2]; [7],0.635
same,"activity, negative = inhibition",[3]; [8],16.7% (inactive)
same,"activity, negative = inhibition",[3]; [9],9.12% (inactive)
same,Potency,3D7,inactive
same,Potency,7G8,inactive
same,Potency,AA1029,inactive
same,Potency,AS120,inactive
same,Potency,ATS189,inactive
same,Potency,ATS95,inactive
same,Potency,C2A,inactive
same,Potency,CP185,inactive
same,Potency,CP191,inactive
same,Potency,CP192,inactive
same,Potency,CP194,inactive
same,Potency,CP201,inactive
same,Potency,CP203,inactive
same,Potency,CP211,inactive
same,Potency,CP215,inactive
same,Potency,CP217,inactive
Nc1nc(F)nc2c1ncn2[C@@H]1O[C@H](CO)[C@@H](O)[C@@H]1O,Z-AUC,[1],0.0458 (inactive)
same,Z-AUC,[1]; [4],0.0902
same,Z-AUC,[1]; measured here: PEO4 Z-AUC,0.704
same,Potency,[2]; TFE3-RCC UOK109 viability,372 nM (active)
same,z-score,[2]; [5],-1.54
same,z-score,[2]; [6],-1.3
same,z-score,[2]; [7],-1.61
CCOC(=O)c1ccc(OC(=O)CCCCCN=C(N)N)cc1,Z-AUC,[1],1.08 (inactive)
same,Z-AUC,[1]; [4],1.13
same,Z-AUC,[1]; measured here: PEO4 Z-AUC,0.861
same,z-score,[2]; [5],0.377
same,z-score,[2]; [6],0.137
same,z-score,[2]; [7],-0.125
same,"activity, negative = inhibition","[3]; at 12.8 µM (top of the series), parasite line A",-3.04% (inactive)
same,"activity, negative = inhibition","[3]; at 12.8 µM (top of the series), parasite line B",4.29% (inactive)
same,Potency,7G8,3550 nM (active)
same,Potency,AA1029,inactive
same,Potency,AS120,inactive
same,Potency,ATS95,inactive
same,Potency,C2A,inactive
same,Potency,CP185,inactive
same,Potency,CP192,inactive
same,Potency,CP194,inactive
same,Potency,CP201,inactive
same,Potency,CP203,inactive
same,Potency,CP211,inactive
same,Potency,CP215,inactive
same,Potency,CP217,inactive
NC(=O)c1cccnc1,Z-AUC,[1],1.48 (inactive)
same,Z-AUC,[1]; [4],1.33
same,Z-AUC,[1]; measured here: PEO4 Z-AUC,1.21
same,z-score,[2]; [5],0.739
same,z-score,[2]; [6],0.417
same,z-score,[2]; [7],-0.282
same,"activity, negative = inhibition",[3]; [8],9.61% (inactive)
same,"activity, negative = inhibition",[3]; [9],2.45% (inactive)
same,Potency,3D7,inactive
same,Potency,7G8,inactive
same,Potency,AA1029,inactive
same,Potency,AS120,inactive
same,Potency,ATS189,inactive
same,Potency,ATS95,inactive
same,Potency,C2A,inactive
same,Potency,CP185,inactive
same,Potency,CP191,inactive
same,Potency,CP192,inactive
same,Potency,CP194,inactive
same,Potency,CP201,inactive
same,Potency,CP203,inactive
same,Potency,CP211,inactive
same,Potency,CP215,inactive
same,Potency,CP217,inactive
CCC(C)(C)c1ccc(CC(C)CN2C[C@@H](C)O[C@@H](C)C2)cc1 (some centres undefined),Z-AUC,[1],0.498 (inactive)
same,Z-AUC,[1]; [4],0.321
same,Z-AUC,[1]; measured here: PEO4 Z-AUC,0.288
same,z-score,[2]; [5],0.00856
same,z-score,[2]; [6],0.0457
same,z-score,[2]; [7],1.19
same,"activity, negative = inhibition",[3]; [8],-5% (inactive)
same,"activity, negative = inhibition",[3]; [9],-10.4% (inactive)
same,Potency,7G8,10000 nM (active)
same,Potency,AA1029,inactive
same,Potency,AS120,inactive
same,Potency,ATS189,inactive
same,Potency,ATS95,inactive
same,Potency,C2A,inactive
same,Potency,CP185,inactive
same,Potency,CP191,inactive
same,Potency,CP192,inactive
same,Potency,CP194,inactive
same,Potency,CP201,inactive
same,Potency,CP203,inactive
same,Potency,CP211,inactive
same,Potency,CP215,inactive
same,Potency,CP217,inactive
C[C@]12C=CC(=O)C=C1CC[C@@H]1[C@@H]2C(=O)C[C@@]2(C)[C@H]1CC[C@]2(O)C(=O)CO,Z-AUC,[1],-0.919 (inactive)
same,Z-AUC,[1]; [4],-0.762
same,Z-AUC,[1]; measured here: PEO4 Z-AUC,-0.828
same,z-score,[2]; [5],1.31
same,z-score,[2]; [6],1.23
same,z-score,[2]; [7],-3.21
same,"activity, negative = inhibition",[3]; [8],9.08% (inactive)
same,"activity, negative = inhibition",[3]; [9],14.6% (inactive)
same,Potency,3D7,inactive
same,Potency,7G8,inactive
same,Potency,AA1029,inactive
same,Potency,AS120,inactive
same,Potency,ATS189,inactive
same,Potency,ATS95,inactive
same,Potency,C2A,inactive
same,Potency,CP185,inactive
same,Potency,CP191,inactive
same,Potency,CP192,inactive
same,Potency,CP194,inactive
same,Potency,CP201,inactive
same,Potency,CP203,inactive
same,Potency,CP211,inactive
same,Potency,CP215,inactive
same,Potency,CP217,inactive
COc1c(N2CCNC(C)C2)c(F)cc2c(=O)c(C(=O)O)cn(C3CC3)c12 (centres undefined),Z-AUC,[1],0.833 (inactive)
same,Z-AUC,[1]; [4],0.836
same,Z-AUC,[1]; measured here: PEO4 Z-AUC,0.282
same,z-score,[2]; [5],0.46
same,z-score,[2]; [6],0.931
same,z-score,[2]; [7],0.897
same,"activity, negative = inhibition",[3]; [8],-14.8% (inactive)
same,"activity, negative = inhibition",[3]; [9],-1.5% (inactive)
same,Potency,3D7,inactive
same,Potency,AS120,inactive
same,Potency,ATS189,inactive
same,Potency,ATS95,inactive
same,Potency,C2A,inactive
same,Potency,CP185,inactive
same,Potency,CP191,inactive
same,Potency,CP192,inactive
same,Potency,CP201,inactive
same,Potency,CP203,inactive
same,Potency,CP211,inactive
same,Potency,CP215,inactive
same,Potency,CP217,inactive
COc1cc([C@@H]2c3cc4c(cc3[C@H](O)[C@H]3COC(=O)[C@H]23)OCO4)cc(OC)c1OC,Potency,[1],17.4 nM (active)
COC(=O)Nc1nc2ccc(C(=O)c3ccccc3)cc2[nH]1,Potency,[1],436 nM (active)
CN1CCCC(n2nc(Cc3ccc(Cl)cc3)c3ccccc3c2=O)CC1 (centres undefined),"activity, negative = inhibition",[3]; [8],-9.96% (inactive)
same,"activity, negative = inhibition",[3]; [9],-11.1% (inactive)
same,Potency,3D7,inactive
same,Potency,7G8,12600 nM (active)
same,Potency,CP185,inactive
same,Potency,CP192,inactive
same,Potency,CP194,inactive
same,Potency,CP211,inactive
CCc1c2c(nc3ccc(OC(=O)N4CCC(N5CCCCC5)CC4)cc13)-c1cc3c(c(=O)n1C2)COC(=O)[C@]3(O)CC,Potency,[1],30.9 nM (active)
same,Z-AUC,[1]; [4],-2.61
same,Z-AUC,[1]; measured here: PEO4 Z-AUC,-1.83
same,"activity, negative = inhibition",[3]; [8],-1.15% (inactive)
same,Potency,3D7,inactive
same,Potency,AA1029,inactive
same,Potency,AS120,inactive
same,Potency,ATS189,inactive
same,Potency,ATS95,inactive
same,Potency,C2A,inactive
same,Potency,CP185,inactive
same,Potency,CP191,inactive
same,Potency,CP192,inactive
same,Potency,CP194,inactive
same,Potency,CP201,inactive
same,Potency,CP203,inactive
same,Potency,CP211,inactive
same,Potency,CP215,inactive
same,Potency,CP217,inactive
